Source: PubChem BioAssay (several laboratories)
Shown are actives, neighbours in structure and some others; about 1.2% of the full set was active somewhere.
NCOA3 inh: inhibitors of human steroid receptor coactivator 3 (SRC3) | AID 588352 | HEK293 GAL4-SRC3 luciferase reporter, luminescence | 360,000 compounds, 0.17% hits | inhibition, % at 3.6 µM | Q9Y6Q9;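 active means inhibition above a per-campaign cutoff, the mean of all compounds plus 3 SD, cut at about 60% in these data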;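 further: 0% = DMSO-treated cells and 100% = gossypol-treated cells at 36 µM; higher means less SRC3-driven luciferase light from the GAL4 reporter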
NR5A2 inv ag: suppresses constitutive activity of human LRH-1 | O00482 | HEK293T StAR-luciferase reporter, LRH-1 transfected, 24 h | 360,000 compounds, 0.13% hits | inhibition, % at 3.6 µM;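 active means inhibition above the mean inhibition of all tested compounds plus 3 SD, cut at about 73% in these data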;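 further: 0% = DMSO wells and 100% = reporter-only cells lacking LRH-1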
NCOA2 inhibitor: human SRC2 (NCOA2) inhibition. Q15596. HEK293 GAL4-SRC2 luciferase reporter, luminescence. inhibition, % at 9 µM. 370,000 compounds, 0.17% hits. AID 651957;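 active means inhibition above the mean inhibition of all tested compounds plus 3 SD, set per campaign, cut at about 52% in these data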;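 further: 0% = DMSO treated cells and 100% = cells given Gossypol at 36 µM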
NR2F2 inh: NR2F2 (human) inhibition, primary screen. AID 686940. 370,000 compounds, 0.7% hits. inhibition, % at 8.6 µM. HEK293T NGFI-A luciferase reporter, luminescence. P24468;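 active means inhibition above a per-plate cutoff, mean inhibition of test wells between control levels plus 3 SD, cut at about 38% in these data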;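 further: cells cotransfected with COUP-TFII expression vector driving the NGFI-A reporter; 0% = median of COUP-TF2 test wells and 100% = reporter-only cells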
SRC1 inh: human NCOA1 inhibition; Q15788; HEK293 GAL4-SRC1 luciferase reporter, luminescence; inhibition, % at 3.6 µM; 360,000 compounds, 0.12% hits;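 active means inhibition above the campaign mean plus 3 SD, with each screening campaign given its own cutoff, cut at about 60% in these data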;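 further: 0% = DMSO treated cells and 100% = gossypol at 36 µM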
Target sequence (Q15788 whole entry, looked up, the tested form may be a part): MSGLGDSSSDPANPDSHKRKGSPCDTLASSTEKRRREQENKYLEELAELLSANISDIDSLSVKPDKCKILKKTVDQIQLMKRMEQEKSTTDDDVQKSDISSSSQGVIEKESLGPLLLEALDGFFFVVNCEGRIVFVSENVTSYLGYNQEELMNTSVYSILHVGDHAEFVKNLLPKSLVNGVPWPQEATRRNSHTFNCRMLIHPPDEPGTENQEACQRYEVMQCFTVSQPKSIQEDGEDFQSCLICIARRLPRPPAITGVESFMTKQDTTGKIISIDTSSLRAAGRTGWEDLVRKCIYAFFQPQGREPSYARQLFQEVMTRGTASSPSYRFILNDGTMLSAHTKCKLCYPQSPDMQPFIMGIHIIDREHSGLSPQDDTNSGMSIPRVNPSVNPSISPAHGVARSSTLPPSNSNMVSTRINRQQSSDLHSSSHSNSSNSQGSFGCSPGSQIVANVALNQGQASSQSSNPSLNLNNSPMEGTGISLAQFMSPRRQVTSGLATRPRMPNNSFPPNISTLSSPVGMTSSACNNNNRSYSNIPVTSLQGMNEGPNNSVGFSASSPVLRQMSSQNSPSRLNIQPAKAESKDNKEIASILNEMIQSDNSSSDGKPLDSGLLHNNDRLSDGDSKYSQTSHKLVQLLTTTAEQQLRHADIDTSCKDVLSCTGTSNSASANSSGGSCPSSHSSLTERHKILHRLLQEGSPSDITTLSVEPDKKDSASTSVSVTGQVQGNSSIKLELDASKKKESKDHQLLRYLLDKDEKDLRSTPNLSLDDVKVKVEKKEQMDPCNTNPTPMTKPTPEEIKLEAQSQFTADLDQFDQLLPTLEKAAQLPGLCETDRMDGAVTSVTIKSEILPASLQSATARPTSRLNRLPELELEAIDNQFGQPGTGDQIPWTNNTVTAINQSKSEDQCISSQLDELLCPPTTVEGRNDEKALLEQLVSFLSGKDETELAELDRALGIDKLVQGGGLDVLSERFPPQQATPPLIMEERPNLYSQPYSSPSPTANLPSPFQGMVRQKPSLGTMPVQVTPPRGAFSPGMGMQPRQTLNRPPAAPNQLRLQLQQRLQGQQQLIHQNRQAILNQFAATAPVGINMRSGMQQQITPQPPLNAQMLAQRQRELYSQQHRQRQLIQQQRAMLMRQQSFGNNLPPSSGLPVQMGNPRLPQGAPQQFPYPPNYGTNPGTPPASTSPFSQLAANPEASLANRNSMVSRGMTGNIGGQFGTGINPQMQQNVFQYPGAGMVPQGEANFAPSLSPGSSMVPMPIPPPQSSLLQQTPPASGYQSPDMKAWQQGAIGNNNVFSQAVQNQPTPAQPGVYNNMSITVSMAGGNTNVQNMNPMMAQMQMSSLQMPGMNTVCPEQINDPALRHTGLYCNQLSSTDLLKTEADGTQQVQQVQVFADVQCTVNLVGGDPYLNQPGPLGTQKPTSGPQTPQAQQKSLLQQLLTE
Gli-Sufu antag: Gli-Sufu pathway antagonism | Sufu-KO-LIGHT fibroblasts, Gli luciferase reporter luminescence | 340,000 compounds, 0.74% hits | inhibition, % at 5 µM;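 active means inhibition above about 55%, limit read from the data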;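 further: 0% = DMSO-treated cells and 100% = wells with medium but no cells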
VP16 Luc counter: VP16 inhibition counter-screen for COUP-TFII. inhibition, % at 8.5 µM. HEK293 Gal4-VP16 luciferase reporter, luminescence. 2,500 compounds, 25% hits. shares compounds with NR2F2 inh; in the data active means inhibition above about 13%
COUP-TFII conf: COUP-TFII (NR2F2) inhibition, confirmation assay | AID 687008 | inhibition, % at 8.5 µM | HEK293 NGFI-A luciferase reporter, luminescence | shares compounds with NR2F2 inh | 2,500 compounds, 45% hits;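 active means mean inhibition over three repeats above a set limit taken from the earlier primary screen, cut at about 38% in these data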;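 further: 100% = cells given the luciferase reporter alone without the COUP-TF2 vector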
The depositor's hits bear a star; nt = not tested or not shown.

SMILES	NCOA3 inh	NR5A2 inv ag	NCOA2 inhibitor	NR2F2 inh	SRC1 inh	Gli-Sufu antag	VP16 Luc counter	COUP-TFII conf
C=CCNc1cccc2c1S(=O)(=O)N[C@@H](CC(C)C)CO2	nt	nt	-16.8	4.2	nt	nt	nt	nt
COC(=O)C1=C(C)N(Cc2ccc(C(F)(F)F)cc2)C(=NCc2cc(OC)c(OC)c(OC)c2)NC1c1cccc(Cl)c1 (stereo not drawn)	nt	nt	-2.9	10.5	nt	nt	nt	nt
COc1ccc(N(C(=O)c2cnccn2)C(C(=O)NC2CCCCC2)c2ccc(Cl)cc2)cc1 (stereo not drawn)	-1.5	-15.2	-19.8	-18.6	-9.2	-4.0	nt	nt
CCCOc1ccc(/C=N/NC(=S)Nc2ccccc2[N+](=O)[O-])c(O)c1	nt	nt	52.5*	72.8*	nt	81.9*	73.0*	82.6*
COC(=O)C1CCN(C(=O)c2cc(-c3ccc(Cl)s3)nc3ccccc23)CC1	20.2	10.3	19.0	37.6*	-3.5	0.6	-6.1	4.4
COc1ccc([N+](=O)[O-])cc1NC(=S)NC(NC(=O)C(c1ccccc1)c1ccccc1)C(Cl)(Cl)Cl (stereo not drawn)	6.3	4.1	13.2	40.6*	7.1	-2.2	0.0	12.5
N#Cc1ccc(S(=O)(=O)NC(=O)[C@H]2O[C@@H](n3ccc(=O)[nH]c3=O)[C@H](O)[C@@H]2O)cc1	nt	nt	-4.9	0.6	nt	nt	nt	nt
COc1cccc2c1OCC(C(=O)O)C2 (stereo not drawn)	-5.2	3.5	-9.1	-6.1	-11.6	-10.6	nt	nt
O=S(=O)(NCc1cn2ccsc2n1)c1cccs1	-10.7	-9.8	-17.7	-5.8	-27.1	13.6	nt	nt
CC(C)(C)c1ccc2c(c1)OC(C(=O)N/N=C/c1ccc[nH]1)CO2 (stereo not drawn)	nt	nt	nt	47.0*	nt	nt	-0.2	39.9*
CCCCN1CCN(C2=Nc3ccccc3Sc3ccccc32)CC1	nt	nt	2.8	0.3	nt	nt	nt	nt
COc1ccc(N2CCN(C(=O)Oc3ccc([N+](=O)[O-])cc3)CC2)cc1	nt	11.3	14.1	12.2	nt	nt	nt	nt
CCC(=O)/C=C1/Sc2ccccc2N1CC	-0.5	1.3	-22.9	-8.1	-7.7	4.8	nt	nt
O=C1C(Cl)=C(Nc2ccc3cn[nH]c3c2)C(=O)c2ccccc21	-13.2	18.9	87.7*	41.2*	-26.6	-21.2	-17.6	-46.1
Cc1ccc(S(=O)(=O)NCc2ccc(C(=O)N3CCN(c4ccc([N+](=O)[O-])cc4)CC3)cc2)cc1	44.1	32.3	9.2	54.7*	17.0	26.3	6.8	66.1*
COc1ccc(-c2ccc3c(n2)CCCN3S(=O)(=O)c2ccc(C#N)cc2)cc1	nt	nt	4.3	-20.2	nt	nt	nt	nt
CCC(CO)[n+]1c(C)cc(/C=C2\Sc3ccccc3N2Cc2ccccc2)cc1C (stereo not drawn)	3.2	11.9	-21.5	85.1*	8.4	87.3*	22.2*	87.0*
Nc1ccc(Br)cc1C(=O)O	30.3	4.7	51.5	45.2*	14.0	4.9	54.0*	35.2
O=C(c1ccco1)N1CCN=C1SCc1ccc(F)cc1	12.3	7.2	-2.4	57.6*	-0.3	-22.8	-4.6	0.6
NC(=O)c1nnn(Cc2cc(Cl)c(C(=O)c3ccc(Cl)cc3)c(Cl)c2)c1N	nt	33.7	6.7	55.5*	nt	nt	5.0	53.8*
CCC(=O)Nc1nc(-c2ccc3c(c2)CC(C)N3S(C)(=O)=O)cs1 (stereo not drawn)	-35.7	-16.6	-2.4	0.3	-29.1	-26.7	nt	nt
O=C(Nc1ccc(N2CCN(c3ncccc3C(F)(F)F)CC2)nc1)c1cccs1	35.4	17.2	3.9	52.3*	23.5	15.5	5.4	40.5*
Cc1ccc(NC(=O)c2cc(S(=O)(=O)N3CCCCC3)cs2)cc1	-7.0	19.1	36.7	47.8*	7.3	1.4	1.9	19.1
c1ccc(-c2ccccc2C2Cc3nnccc3CN2)cc1 (stereo not drawn)	nt	nt	-13.2	6.3	nt	nt	nt	nt
COc1cccc(NC(=O)C2CCCN2C(=O)NC2CCC(C)CC2)c1 (stereo not drawn)	nt	nt	0.6	3.7	nt	nt	nt	nt
SMILES	NCOA3 inh	NR5A2 inv ag	NCOA2 inhibitor	NR2F2 inh	SRC1 inh	Gli-Sufu antag	VP16 Luc counter	COUP-TFII conf
COC(=O)[C@]12C[C@H](CC(=O)NCc3ccccc3)C(=O)N(CCc3ccc(OC)c(OC)c3)C1=C[C@H](C1CCCC1)O[C@@H]2C	nt	nt	-8.4	14.7	nt	nt	nt	nt
COc1ccccc1CNc1ncnc2sccc12	22.7	31.4	24.9	61.6*	17.5	46.7	7.5	53.0*
CCC1CCCCN1C(=S)NN=C(C)c1ccccn1 (stereo not drawn)	nt	nt	-12.2	3.0	nt	nt	nt	nt
COC(=O)c1cc2c(c3c4cc(F)ccc4n(S(=O)(=O)c4cccc(C)c4)c13)C(=O)N(c1ccc(OC)cc1)C2	nt	nt	6.4	-4.3	nt	nt	nt	nt
C=CC[n+]1c(/C=C2\C=Cc3cc(C)ccc3N2CC)ccc2ccccc21	71.0*	89.4*	15.6	75.1*	26.9	89.8*	17.7*	75.6*
O=C(CC1CCCC1)N[C@H](C(=O)N1CCC[C@H]1C(=O)NC1CCCC1)C1CCCCC1	nt	nt	12.6	9.1	nt	nt	nt	nt
COCc1cc(N2CCN(C(=O)OC(C)(C)C)C[C@@H]2C)ccc1N1CC[C@@H](O)C1	nt	nt	-55.3	20.7	nt	nt	nt	nt
Cc1c(CCC(=O)N[C@@H](CC(C)C)C(=O)O)c(=O)oc2cc3oc4c(c3cc12)CCCC4	8.4	6.2	44.6	45.9*	6.0	13.1	21.3*	25.6
CCc1nc(SCC(=O)Nc2nnc(CC)s2)c2c(=O)n(C)c(=O)n(C)c2n1	12.0	9.6	7.8	21.9	11.1	41.6	nt	nt
O=C(N[C@H](C(=O)N1CCC[C@H]1C(=O)NC1CCCC1)c1ccccc1)c1ccc(Cl)c(Cl)c1	nt	nt	19.8	7.0	nt	nt	nt	nt
Cc1ccc(-c2cc3onc(-c4ccccc4)c3c(=O)n2C)cc1	19.0	24.3	2.4	43.3*	22.5	-16.9	33.9*	71.9*
CCOc1cc(CNc2ccc3c(c2)OCCO3)cc(Br)c1OC	47.4	62.1	48.4	51.4*	47.7	0.4	-27.3	38.1*
CCN1/C(=C/c2ccc3cc(C)ccc3[n+]2CC)Sc2cc(C)c(C)cc21	56.4	68.2	29.9	78.1*	31.6	91.2*	8.5	64.2*
CCOC(=O)[C@@H]1CSCCS(=O)(=O)N1Cc1ccccc1	nt	nt	9.9	-13.5	nt	nt	nt	nt
CCOC(=O)C1CCN(c2cc(C)nc3ccc(OC)cc23)CC1	26.6	17.8	22.8	42.0*	4.7	35.4	1.8	7.1
COc1cc(NC(=O)c2ccccc2)c(C)cc1NC(=O)CSc1nnc(-c2cnccn2)n1-c1ccc(C)cc1	nt	nt	22.1	4.7	nt	nt	nt	nt
